Measurements published in PubChem BioAssay (NCATS).
Inconclusive results are not listed. Calls of active or inactive are those of the source. Unless noted, calls follow the shape of the dose curve; as a rule, active = well fitted inhibition curve with a large enough effect; inconclusive = small, poorly fitted or top-dose-only effect; inactive = no such curve, though single readings can be large or run the other way. Non-standard residues stand in square brackets, D forms with d. Residues, ends and D or L forms follow the SMILES beside them. *: point of attachment. Nva = CCC[C@H](N)C(=O)O; Cbz = O=C(OCc1ccccc1)*

How the values were obtained:
[1] = qHTS profiling of the MIPE4 collection as inhibitors of Plasmodium falciparum (HB3) proliferation (AID 743347; call rule not given here;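 also: plate controls were DMSO vehicle wells for no effect and artemisinin wells for full effect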); conditions: P. falciparum HB3 in erythrocytes, SYBR Green DNA, 72 h; at 28.5 µM (top of the series) unless noted
How it was run: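 Parasite DNA was quantified by SYBR Green I fluorescence (ex 485, em 535 nm) after overnight lysis in saponin/Triton buffer at room temperature. Cultures at 0.3% parasitemia and 2.5% hematocrit were first exposed to compound for 72 h at 37 C; signals were normalised to artemisinin (0.29 uM) and vehicle wells.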

[2] = High-throughput drug toxicity screening in the BPDCN cell line Gen2.2 (AID 1224824; call rule not given here;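 also: cells exposed to compounds for 48 h before reading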); conditions: Gen2.2 BPDCN cells; at 45.8 µM (top of the series) unless noted
How it was run: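 Gen2.2 cells, 500 per well in phenol red-free RPMI with 10% FBS, exposed to compounds 48 h at 37 C, 5% CO2; viability by CellTiter-Glo luminescence. Percent activity scaled to DMSO (100%) and 9.2 uM bortezomib final (0%).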

[3] = High-throughput drug toxicity screening in the BPDCN cell line Cal-1 (AID 1224825; call rule not given here); conditions: Cal-1 BPDCN cell viability, qHTS; at 45.8 µM (top of the series) unless noted
How it was run: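 CellTiter-Glo luminescence after 48 h compound exposure; percent activity scaled with DMSO as 100% and bortezomib (9.2 uM final) as 0%. Cal-1 cells seeded at 500/well in RPMI, 10% FBS, no phenol red.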

[4] = qHTS assay for measurement of the activity of small molecule inhibitors on Zika virus induced Caspase-3 activity in human iPSC derived neural progenitor cells (hNPCs) (AID 1224857); also: % of control where 0% means no effect; nearly all actives have a fitted effect of over 65% in size
How it was run: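 hNPCs seeded 350 cells/well, cultured 16–20 h; compounds added 1 h before ZIKV (2 FFU/cell), 37 C 6 h. Caspase-Glo 3/7 luminescence after 30 min RT; % inhibition from induction scaled to uninfected (0%) and infected (100%) wells.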

[5] = qHTS assay for measurement of the activity of small molecule inhibitors on Zika virus induced Caspase-3 activity in human astrocytoma cells (AID 1224859);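 also: plate controls were ZIKV-infected untreated cells for no effect and uninfected cells for full effect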
How it was run: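 Luminescence read-out (Caspase-Glo 3/7, 30 min RT) of caspase activity in SNB-19 cells infected 6 h with ZIKV, 2 FFU/cell, after 1 h compound pretreatment; % inhibition from induction normalised to uninfected (0%) and infected (100%) wells.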

[6] = qHTS Screen of the MIPE 4.0 Collection Against Ewings Sarcoma (RDES) (AID 1259252); also: nearly all actives have a fitted effect of over 35% in size; also: potency is read from the fitted curve at half-maximal effect
How it was run: (§1)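 Viability screen: 48 h incubation at 37C, 95% humidity, 5% CO2 with serially titrated compound, followed by CellTiter-Glo readout.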

[7] = qHTS Screen of the MIPE 4.0 Collection Against Ewings Sarcoma (TC71) (AID 1259253); also: nearly all actives have a fitted effect of over 40% in size; also: potency is read from the fitted curve at half-maximal effect
How it was run: as §1

[8] = qHTS Screen of the MIPE 4.0 Collection Against Ewings Sarcoma (EW8) (AID 1259255); also: nearly all actives have a fitted effect of over 35% in size; also: potency is read from the fitted curve at half-maximal effect;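 as to viability: 100% = DMSO-treated cells and 0% = medium-only wells without cells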
How it was run: as §1

[9] = qHTS Screen of the MIPE 4.0 Collection Against Ewings Sarcoma (TC32) (AID 1259256); also: nearly all actives have a fitted effect of over 45% in size; also: potency is read from the fitted curve at half-maximal effect
How it was run: as §1

For CCC[C@@H](C=O)NC(=O)[C@H](CC(C)C)NC(=O)[C@H](CC(C)C)NC(=O)OCc1ccccc1 (Cbz-Leu-Leu-[Nva]-aldehyde), which growth, % of control [1] is on record?
The growth, % of control was 3.3%.

And the cell viability, % of control (lower = more cytotoxic) [2]?
The cell viability, % of control (lower = more cytotoxic) was 10.9%.

What about the viability (% of control) [3] of the same compound?
Its viability (% of control) is 7.12%.

What about the Potency [4] of the same compound?
Its Potency is “inactive”.

What about the Potency [5] of the same compound?
Its Potency is “inactive”.

What about the Potency [6] of the same compound?
Its Potency is 1180 nM (active).

What about the Potency [7] of the same compound?
The Potency was 1320 nM (active).

And the Potency [8]?
Its Potency is 743 nM (active).

What about the Potency [9] of the same compound?
Its Potency is 1050 nM (active).

With CN(C)CCN1C(=O)c2cccc3cc(N)cc(c23)C1=O as the compound, how does the growth, % of control [1] read?
The growth, % of control was 9.26%.

What about the cell viability, % of control (lower = more cytotoxic) [2] of the same compound?
The cell viability, % of control (lower = more cytotoxic) was 5.29%.

What about the viability (% of control) [3] of the same compound?
Its viability (% of control) is 4.08%.

What about the Potency [4] of the same compound?
Its Potency is “inactive”.

What about the Potency [5] of the same compound?
The Potency was “inactive”.

And the Potency [6]?
The Potency was 16600 nM (active).

And the Potency [7]?
Its Potency is 14800 nM (active).

What about the Potency [8] of the same compound?
The Potency was 1660 nM (active).

And the Potency [9]?
Its Potency is “inactive”.

What does the source list for COc1cc2c(Nc3ccc(Cl)c(Cl)c3F)ncnc2cc1OCC1C[C@@H]2CN(C)C[C@H]2C1?
growth, % of control [1]: 7.13%; cell viability, % of control (lower = more cytotoxic) [2]: 2.56%; viability (% of control) [3]: 2.8%; Potency [4]: inactive; Potency [5]: inactive; Potency [6]: 14800 nM (active); Potency [7]: 10500 nM (active); Potency [8]: 11800 nM (active); Potency [9]: 13200 nM (active)

Which growth, % of control [1] does the source give for COc1cc(CCc2cc(NC(=O)c3ccc(N4C[C@@H](C)N[C@@H](C)C4)cc3)n[nH]2)cc(OC)c1 here?
Its growth, % of control is 10.3%.

And the cell viability, % of control (lower = more cytotoxic) [2]?
The cell viability, % of control (lower = more cytotoxic) was 14%.

What about the viability (% of control) [3] of the same compound?
The viability (% of control) was 4.08%.

What about the Potency [4] of the same compound?
Its Potency is “inactive”.

What about the Potency [5] of the same compound?
The Potency was “inactive”.

And the Potency [6]?
The Potency was 18700 nM (active).

What about the Potency [7] of the same compound?
The Potency was 16600 nM (active).

What about the Potency [8] of the same compound?
The Potency was 16600 nM (active).

And the Potency [9]?
The Potency was 13200 nM (active).

With Oc1ccc([C@@H]2Oc3ccc(O)cc3[C@@H]3CCC[C@@H]32)cc1 as the compound, how does the growth, % of control [1] read?
Its growth, % of control is 81.1%.

What about the cell viability, % of control (lower = more cytotoxic) [2] of the same compound?
The cell viability, % of control (lower = more cytotoxic) was 90.8%.

What about the viability (% of control) [3] of the same compound?
Its viability (% of control) is 14.4%.

What about the Potency [4] of the same compound?
Its Potency is “inactive”.

What about the Potency [5] of the same compound?
Its Potency is “inactive”.

What about the Potency [6] of the same compound?
The Potency was 18700 nM (active).

What about the Potency [7] of the same compound?
Its Potency is 26400 nM (active).

What about the Potency [8] of the same compound?
The Potency was 10500 nM (active).

What about the Potency [9] of the same compound?
The Potency was 9350 nM (active).

Which growth, % of control [1] does the source give for Nc1ccn(C2CO[C@H](CO)O2)c(=O)n1 (some centres undefined) here?
The growth, % of control was 75.5%.

And the cell viability, % of control (lower = more cytotoxic) [2]?
The cell viability, % of control (lower = more cytotoxic) was 203%.

What about the viability (% of control) [3] of the same compound?
Its viability (% of control) is 99.2%.

What about the Potency [4] of the same compound?
The Potency was “inactive”.

What about the Potency [5] of the same compound?
The Potency was “inactive”.

What about the Potency [6] of the same compound?
Its Potency is “inactive”.

And the Potency [7]?
Its Potency is “inactive”.

What about the Potency [8] of the same compound?
The Potency was “inactive”.

What about the Potency [9] of the same compound?
Its Potency is “inactive”.

Which growth, % of control [1] does the source give for O=c1[nH]c(=O)n([C@H]2C[C@@H](O)[C@@H](CO)O2)cc1F here?
The growth, % of control was 138%.

What about the cell viability, % of control (lower = more cytotoxic) [2] of the same compound?
Its cell viability, % of control (lower = more cytotoxic) is 74.8%.

And the viability (% of control) [3]?
Its viability (% of control) is 19.4%.

What about the Potency [4] of the same compound?
The Potency was “inactive”.

What about the Potency [5] of the same compound?
Its Potency is “inactive”.

And the Potency [6]?
The Potency was 59 nM (active).

And the Potency [7]?
Its Potency is 93.5 nM (active).

And the Potency [8]?
Its Potency is 59 nM (active).

And the Potency [9]?
Its Potency is 59 nM (active).

For C=C1C(=CC=C2CCC[C@]3(C)[C@@H]([C@H](C)CCCC(C)(C)O)CC[C@@H]23)C[C@@H](O)C[C@@H]1O, which growth, % of control [1] is on record?
Its growth, % of control is 9.14%.

And the cell viability, % of control (lower = more cytotoxic) [2]?
Its cell viability, % of control (lower = more cytotoxic) is 20.5%.

And the viability (% of control) [3]?
The viability (% of control) was 6.91%.

And the Potency [4]?
Its Potency is “inactive”.

What about the Potency [5] of the same compound?
The Potency was “inactive”.

What about the Potency [6] of the same compound?
Its Potency is 2640 nM (active).

And the Potency [7]?
Its Potency is 2960 nM (active).

What about the Potency [8] of the same compound?
Its Potency is 5260 nM (active).

What about the Potency [9] of the same compound?
Its Potency is 3720 nM (active).

Which growth, % of control [1] does the source give for CCC(C(=O)O)C1CCC(C)C(C(C)C(O)C(C)C(=O)C(CC)C2OC3(C=CC(O)[C@@]4(CC[C@](C)(C5CC[C@@](O)(CC)C(C)O5)O4)O3)C(C)CC2C)O1 (some centres undefined) here?
The growth, % of control was 16.9%.

What about the cell viability, % of control (lower = more cytotoxic) [2] of the same compound?
Its cell viability, % of control (lower = more cytotoxic) is 16%.

And the viability (% of control) [3]?
The viability (% of control) was 12.3%.

What about the Potency [4] of the same compound?
The Potency was “inactive”.

What about the Potency [5] of the same compound?
Its Potency is “inactive”.

And the Potency [6]?
The Potency was 1180 nM (active).

What about the Potency [7] of the same compound?
The Potency was 1480 nM (active).

What about the Potency [8] of the same compound?
The Potency was 833 nM (active).

And the Potency [9]?
Its Potency is 2640 nM (active).

Which growth, % of control [1] does the source give for O=C(NC1CC1)c1cccc(-c2ccc3c(NC(=O)C4CC4)n[nH]c3c2)c1 here?
The growth, % of control was 63.3%.

And the cell viability, % of control (lower = more cytotoxic) [2]?
Its cell viability, % of control (lower = more cytotoxic) is 224%.

And the viability (% of control) [3]?
The viability (% of control) was 17.8%.

And the Potency [4]?
Its Potency is “inactive”.

And the Potency [5]?
Its Potency is “inactive”.

And the Potency [6]?
Its Potency is 1320 nM (active).

What about the Potency [7] of the same compound?
The Potency was 1320 nM (active).

What about the Potency [8] of the same compound?
The Potency was 3720 nM (active).

What about the Potency [9] of the same compound?
The Potency was 1320 nM (active).

Which growth, % of control [1] does the source give for CC(=O)SCC(Cc1ccccc1)C(=O)NCC(=O)OCc1ccccc1 (centres undefined) here?
Its growth, % of control is 65.1%.

And the cell viability, % of control (lower = more cytotoxic) [2]?
Its cell viability, % of control (lower = more cytotoxic) is 5.18%.

And the viability (% of control) [3]?
The viability (% of control) was 4.75%.

What about the Potency [4] of the same compound?
The Potency was “inactive”.

And the Potency [5]?
The Potency was “inactive”.

And the Potency [6]?
Its Potency is 590 nM (active).

What about the Potency [7] of the same compound?
The Potency was 833 nM (active).

What about the Potency [8] of the same compound?
Its Potency is 1050 nM (active).

Which growth, % of control [1] does the source give for NC(=O)c1ncn([C@@H]2O[C@H](CO)[C@@H](O)[C@@H]2O)c1O here?
The growth, % of control was 71.4%.

What about the cell viability, % of control (lower = more cytotoxic) [2] of the same compound?
Its cell viability, % of control (lower = more cytotoxic) is 113%.

What about the viability (% of control) [3] of the same compound?
Its viability (% of control) is 102%.

What about the Potency [4] of the same compound?
The Potency was “inactive”.

What about the Potency [5] of the same compound?
Its Potency is “inactive”.

And the Potency [6]?
Its Potency is “inactive”.

What about the Potency [7] of the same compound?
Its Potency is “inactive”.

And the Potency [8]?
Its Potency is “inactive”.

Which growth, % of control [1] does the source give for C[C@@H](Oc1ccc2[nH]nc(C=Cc3cnn(CCO)c3)c2c1)c1c(Cl)cncc1Cl here?
The growth, % of control was 5.78%.

What about the cell viability, % of control (lower = more cytotoxic) [2] of the same compound?
The cell viability, % of control (lower = more cytotoxic) was 8.4%.

What about the viability (% of control) [3] of the same compound?
The viability (% of control) was 6.51%.

And the Potency [4]?
Its Potency is “inactive”.

What about the Potency [5] of the same compound?
The Potency was “inactive”.

What about the Potency [6] of the same compound?
The Potency was 3320 nM (active).

And the Potency [7]?
Its Potency is 662 nM (active).

What about the Potency [8] of the same compound?
Its Potency is 418 nM (active).
